Screens as filed in PubChem BioAssay.
SUMO Mot1 rescue: inhibitors of SUMOylation pathway: yeast Mot1-301 growth rescue; AID 2716; growth rescue, % at 18.8 µM; S. cerevisiae Mot1-301 growth rescue, ATP luminescence, 38.5C; percent above DMSO median, 100 means doubled; 1% of 320,000 active;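 active means every valid replicate shows activation above 250% relative to neutral control wells; inactive means the rest, any valid replicate at or below 250%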;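 further: OY570 slx delta 5 strain wells were the positive control but not used for scaling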
Bfl-1 A1 inh: inhibitors of the anti-apoptotic protein A1, read as caspase activation; MEF A1-2A-BIM cells, Caspase-Glo 3/7 luminescence, 3 h; percent of clofoctol response, vehicle zero; caspase activation, % (no concentration beside the values); 0.066% of 330,000 active; AID 2462;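 active means over half of replicate activation scores above 10%, or exactly half above 10 with the replicate mean above 10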
ALR H2O2 inh: blocks human ALR sulfhydryl oxidase activity | purified ALR, DTT oxidation, H2O2 HRP-luminol luminescence | inhibition, % (test concentration not listed) | 3.8% of 290,000 active;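 active means mean replicate inhibition above about 79%, with every replicate also reaching it, limit read from the data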
VLA-4 inh: inhibition in a human VLA-4 binding assay | P13612 | VLA-4 expressing cells, ligand binding flow cytometry | inhibition, % (about 7 µM as worked out from the volumes in the protocol) | 0.2% of 330,000 active | AID 2557; in the data active means inhibition above about 50%
Efflux pump inh: inhibitors of Candida antifungal efflux pumps expressed in yeast; S. cerevisiae Candida pump triplex, Nile Red efflux; inhibition, % at 10 µM; 0.44% of 330,000 active; AID 485275;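 active means plate passing quality check with inhibition over a set limit, or well fluorescence over plate mean plus 4 SD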;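 further: Nile Red retained in pooled yeast measured as flow cytometry median fluorescence; 0% = buffer negative control and 100% = Enniatin B positive control; higher means more Nile Red kept so more efflux inhibition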
AHR act: human AHR activation; P35869; AHR-responsive luciferase reporter cells, luminescence; activation, % at 5 µM; 2.5% of 320,000 active; AID 2796; in the data active means activation above about 47%;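 further: 0% = vehicle wells and 100% = reference agonist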
Target sequence (P35869 whole entry, looked up): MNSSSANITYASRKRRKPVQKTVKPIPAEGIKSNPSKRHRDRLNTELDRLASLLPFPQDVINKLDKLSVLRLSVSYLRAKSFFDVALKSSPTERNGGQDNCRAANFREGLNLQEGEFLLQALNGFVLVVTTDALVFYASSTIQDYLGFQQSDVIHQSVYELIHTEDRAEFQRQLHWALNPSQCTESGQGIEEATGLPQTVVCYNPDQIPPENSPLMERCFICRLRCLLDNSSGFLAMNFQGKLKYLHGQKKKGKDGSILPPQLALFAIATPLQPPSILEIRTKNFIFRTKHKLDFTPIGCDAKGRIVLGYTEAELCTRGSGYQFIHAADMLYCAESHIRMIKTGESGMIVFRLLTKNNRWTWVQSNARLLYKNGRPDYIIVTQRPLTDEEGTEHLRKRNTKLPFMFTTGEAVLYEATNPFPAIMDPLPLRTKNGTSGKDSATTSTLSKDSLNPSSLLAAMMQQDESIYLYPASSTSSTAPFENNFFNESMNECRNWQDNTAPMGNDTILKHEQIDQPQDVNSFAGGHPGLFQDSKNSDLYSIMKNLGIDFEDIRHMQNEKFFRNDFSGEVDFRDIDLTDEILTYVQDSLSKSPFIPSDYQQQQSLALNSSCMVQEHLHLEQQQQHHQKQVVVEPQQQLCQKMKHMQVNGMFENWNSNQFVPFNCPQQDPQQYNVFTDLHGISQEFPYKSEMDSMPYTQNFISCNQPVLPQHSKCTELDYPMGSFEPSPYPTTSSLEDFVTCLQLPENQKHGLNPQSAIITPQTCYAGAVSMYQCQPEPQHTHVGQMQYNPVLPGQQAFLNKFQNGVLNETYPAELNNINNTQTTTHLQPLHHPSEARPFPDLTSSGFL
Mot1 SUMO dose: yeast SUMO pathway inhibition in dose response; S. cerevisiae Mot1-301 galactose growth, ATP luminescence, 24 h; -100 = growth of slx-deleted rescue strain; 2,300 tested, under 10 active; shares compounds with SUMO Mot1 rescue; growth activity, percent, % at 42 µM;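 active means Signal drops as the depositor expects, and the fitted half-maximal dose is no more than ten times the top valid tested dose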;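 further: more negative values mean stronger growth rescue toward the control strain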
* hit, by the source's call; / = no result shown; + = active, no number. This is a sample that favours compounds with a hit; in the whole collection about 7.2% have one here.

SMILES | SUMO Mot1 rescue | Bfl-1 A1 inh | ALR H2O2 inh | VLA-4 inh | Efflux pump inh | AHR act | Mot1 SUMO dose
CCCC(O)(CCC)C(=O)NNc1ccc(C)cc1 | 642.7* | 1.1 | 69.3 | 4.6 | -0.2 | 0.2 | 0.3
O=C1CC(c2cccc(Br)c2)C2=C(COC2=O)N1 (stereo not given) | 386.5* | 0.5 | 0.2 | 11.5 | -0.2 | -0.8 | 1.0
CCOC(=O)N1CCN(S(=O)(=O)c2c[nH]c(C(=O)OC)c2)CC1 | -4.7 | 0.3 | -1.8 | -1.3 | 0.0 | 1.1 | /
O=C(CCCCCNC(=O)N1CCn2c1nc1ccccc12)N[C@@H](C(=O)O)c1ccccc1 | -5.5 | 0.0 | -3.3 | 1.4 | -0.1 | 0.3 | /
CCn1c(SCC(=O)NC2CCCCC2)nnc1C(C)NC(=O)c1ccccc1F (stereo not given) | + | 0.5 | 7.0 | 5.0 | 0.5 | 2.1 | 0.7
COc1ccc(C(=O)CSc2nnc(CNC(=O)c3ccccc3)n2C)cc1 | 397.4* | -0.4 | / | -7.9 | -11.9 | -1.6 | 0.7
C/C(=N\Nc1nc(C(C)(C)C)cs1)c1ccc(O)cc1 | -18.3 | -0.7 | / | 4.9 | -0.1 | 22.5 | /
CN(C)c1cccc(C(=O)Nc2cc(C(F)(F)F)ccc2-n2cnc3ccccc32)c1 | 399.9* | -0.1 | / | 6.0 | 0.9 | 35.9 | 0.5
OC(CN1CCCCC1)Cn1c2ccccc2c2cc(Br)ccc21 (stereo not given) | 5.8 | 1.9 | -22.6 | 13.4 | 0.0 | 9.3 | /
Oc1ccc(/C=N/NC(=S)N/N=C/c2ccc(O)cc2)cc1 | -11.4 | -7.4 | / | 11.4 | -0.2 | 8.9 | /
O=c1c2ccccc2nnn1COc1cccc(Cl)c1 | / | -5.5 | -11.7 | 4.0 | 0.1 | 3.6 | /
COCCCn1c(=O)c2ccccc2n(Cc2ccccc2C)c1=O | 454.8* | -0.4 | -2.1 | 11.1 | 0.2 | 1.1 | 0.2
O=S(=O)(c1ccc(NCc2ccccc2)cc1)N1CCOCC1 | 0.4 | 1.1 | 12.1 | 11.4 | -0.1 | 0.5 | /
CC(C)(C)CC(=O)Nc1cc(S(=O)(=O)N2CCOCC2)ccc1N1CCCC1 | 508.4* | -0.5 | -3.2 | 2.7 | 0.3 | -1.3 | 0.4
COc1ccc(N2CCN(C(=O)CC34CC5CC(CC(C5)C3)C4)CC2)c([N+](=O)[O-])c1 | -4.7 | 0.7 | -7.0 | 19.3 | 0.0 | 20.7 | /
COc1ccc(-c2c(C)nn3c(C)cc(C)nc23)cc1 | 519.3* | 0.1 | -0.5 | 13.9 | 0.1 | 10.1 | -0.2
CCOC(=O)c1c(C)n(C)c2cc(-c3ccc(C)cc3)c(O)cc12 | 644.8* | -0.1 | -5.9 | 9.4 | -0.1 | 12.1 | 0.0
O=C(Nc1ncccn1)c1ccc(C(F)(F)F)cc1 | 437.7* | -1.9 | 97.2* | 5.9 | -0.1 | 3.8 | -0.9
COc1ccc2[nH]cc(C(=O)C(=O)N3CCCCC3)c2c1 | 695.1* | 0.8 | -3.0 | 12.4 | -0.1 | -0.6 | 0.2
CCC(C(=O)NC(C)(C)C)N(Cc1cccs1)C(=O)CNS(=O)(=O)c1ccccc1 (stereo not given) | 1.5 | -0.2 | -2.6 | 4.7 | 0.4 | 1.4 | /
Cc1ccc(C)c(C(=O)COC(=O)CN2C(=O)C3C4CCC(C4)C3C2=O)c1 (stereo not given) | 188.8 | 0.3 | -2.0 | -3.2 | 0.0 | -1.4 | /
COc1ccc(C(=O)NCCNc2nc3ccc(C)cc3cc2C#N)cc1 | 3.0 | -0.1 | -6.3 | -8.9 | 0.0 | 22.4 | /
COc1ccc(NC(=O)CN(C)C(=O)c2c(C)nn(Cc3ccc(C)cc3)c2Cl)cc1 | -7.3 | -0.7 | 8.0 | -8.0 | -0.1 | 0.7 | /
CSc1cc(C)c(OCC(=O)Nc2c(C)nn(C)c2C)c(C)c1 | 384.7* | -0.3 | / | 0.4 | -3.7 | 9.7 | -0.2
Cc1nnc(SCC(=O)NNC(=O)c2ccc(Cl)cc2)s1 | 8.2 | 2.7 | -6.7 | 1.3 | -0.2 | -2.4 | /
SMILES | SUMO Mot1 rescue | Bfl-1 A1 inh | ALR H2O2 inh | VLA-4 inh | Efflux pump inh | AHR act | Mot1 SUMO dose
Cc1ccc(NC(=O)c2ccc(C(C)(C)C)cc2)cc1[N+](=O)[O-] | 6.7 | -0.7 | 5.9 | 2.4 | 0.1 | -1.6 | /
Cc1ccc(-c2nnc(SCC#CCOC(=O)c3ccco3)o2)cc1 | 11.2 | -0.3 | 5.1 | -13.3 | -0.1 | 11.4 | /
CC1(C)Cc2c(cnn2-c2ccc(F)cc2)C(NC(=O)CCCN2CCCCC2=O)C1 (stereo not given) | 523.1* | -0.3 | -1.8 | 6.6 | 0.1 | -2.3 | 0.2
C/C(=N\NC(=S)Nc1ccccc1)C1Cc2ccccc2C(=O)O1 (stereo not given) | 393.3* | -0.4 | 58.5 | 20.5 | -0.1 | 9.8 | 0.0
O=C1N=C(N2CCN(c3ccccc3)CC2)SC1Cc1ccccc1 (stereo not given) | 529.8* | 0.1 | 2.3 | -13.8 | 0.3 | -0.1 | 0.3
Cc1ccc(NC(=O)CSc2nc(=O)cc(N)n2-c2ccccc2)cc1 | -11.7 | -0.5 | / | 27.6 | 0.0 | 6.3 | /
O=C(CSc1nnc(CNC(=O)c2ccccc2)o1)NCc1ccco1 | 799.7* | 0.2 | 0.5 | -1.0 | 0.2 | 4.0 | 0.3
O=C(CCc1nnc(CCC2CCCCC2)o1)NCc1ccon1 | / | -0.7 | -0.3 | 4.3 | 0.1 | -0.7 | /
COc1cccc(C2C(C(C)=O)=C(O)C(=O)N2CCc2c[nH]c3ccccc23)c1 (stereo not given) | 603.7* | -0.1 | 23.6 | -1.6 | 0.0 | 2.3 | 0.1
O=C1CN(C(=O)c2c(F)cccc2F)C(c2ccc(F)cc2)c2cc(F)ccc2N1 (stereo not given) | 677.3* | 0.8 | -1.8 | 10.2 | -0.2 | -0.9 | -0.7
CCOCCCNC(=O)CSc1nnc(-c2ccc(S(=O)(=O)N3CCCC3)cc2)n1C | -19.8 | 0.0 | 5.0 | 8.9 | 0.0 | 0.5 | /
CC(C)CCN1CCN(Cc2cnc(N3CCCC3)s2)CC1CCO (stereo not given) | -12.6 | 2.0 | / | 0.7 | -0.1 | 1.4 | /
Cc1cc(N)n(Cc2ccc(Cl)cc2)n1 | 5.8 | 1.5 | -4.0 | -2.5 | 0.0 | -0.7 | /
CC1(C)CC(=O)C(CO)=C(c2cccc3ccccc23)C1=O | 9.5 | -0.9 | -10.9 | -0.8 | -0.1 | 2.7 | /
O=C(NCCCN1CCOCC1)c1ccc(Br)s1 | -3.2 | -0.8 | 3.7 | 9.0 | 0.0 | -3.8 | /
COC(=O)c1ccccc1NC(=O)CSc1nnnn1CC(=O)O | 616.1* | -0.8 | / | 10.5 | 0.0 | 0.5 | 0.0
Cc1ccc(C(=O)Nc2ccc(C(=O)O)cc2)cc1S(=O)(=O)Nc1cccc([N+](=O)[O-])c1 | 8.5 | 1.0 | 4.3 | 9.9 | 0.1 | 0.0 | /
C=CC(=O)NC1CC2CCC1(C)C2(C)C (stereo not given) | 459.3* | 0.1 | -2.6 | 11.2 | 0.1 | -0.4 | 0.6
COc1ccc(C2=NOC(Cn3nc(C(=O)NCc4cccs4)cc3-c3ccccc3)C2)cc1 (stereo not given) | 691.6* | 0.5 | 1.5 | -4.4 | 0.0 | 0.7 | 0.2
C/C(=N\NC(=O)OC(C)(C)C)c1cccc([N+](=O)[O-])c1 | -15.3 | 2.1 | 5.3 | -5.0 | 0.1 | 11.0 | /
Cc1cccc(Cn2c(C(=O)OC(C)C)cc3c2ccn3C)c1 | + | -2.0 | -4.7 | -2.3 | 0.0 | 0.6 | 0.8
